# Bioassay records as filed in PubChem.
# BJeLR viab HTS = lowers viability of BJeLR cells; hit rate 0.64% among 30,000; AID 2275; BJeLR fibroblasts viability, CellTiterGlo ATP luminescence, 48 h; HRASV12, hTERT and SV40 LT/ST transformed; viability loss activity score, % (concentration not given with the values); in the data active = viability loss activity score above about 50%;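 note: higher score means fewer live cells and less ATP luminescence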
# A1 inhib = A1 inhibition. caspase activation, % (no concentration beside the values). AID 2241. MEF A1-2A-BIM cells, caspase-Glo luminescence, 3 h; percent of clofoctol signal, DMSO as zero. hit rate 0.51% among 21,000;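 active = most replicate scores above 10, or exactly half above 10 with mean activity above 10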;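 note: effector caspase 3 and 7 activity cleaving a DEVD luciferin substrate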
# Numbers stand for hits; – = inactive; · = no result shown. The list is not random: actives were taken first. Their share in the collection is about 0.9%.
SMILES,BJeLR viab HTS,A1 inhib
CC(C)NC(=O)Nc1ccc2c(c1)C(=O)N([C@H](C)CO)C[C@@H](C)[C@@H](CN(C)Cc1ccc(C(=O)O)cc1)O2,–,–
COc1ccc(-c2cc(=O)c3ccc(OC)cc3o2)cc1,–,–
CCCOc1cccc(C(=O)Nc2ccc(C(=O)OC)cc2)c1,–,–
C=CCSc1ncccc1C(=O)NCc1ccc(C)cc1,–,–
CS(=O)(=O)N(Cc1ccc(Cl)cc1)c1ccc(C(=O)N2CCCCCC2)cc1,–,–
C[C@H](CO)N1C[C@H](C)[C@H](CN(C)Cc2ccc(C(=O)Nc3ccccc3N)cc2)Oc2ccc(N(C)C)cc2C1=O,–,·
C[C@H](CO)N1C[C@H](C)[C@H](CN(C)Cc2ccc(Oc3ccccc3)cc2)Oc2c(NS(=O)(=O)c3cn(C)cn3)cccc2C1=O,–,·
CN(C)c1ccc(C(=C2C=CC(=[N+](C)C)C=C2)c2ccc(N(C)C)cc2)cc1,127.3,57.9
C[C@@H]1CN([C@H](C)CO)C(=O)c2cc(NS(=O)(=O)c3cccs3)ccc2O[C@H]1CN(C)C(=O)Nc1ccc(F)cc1,–,–
O=C1c2c(O)ccc(O)c2C(=O)c2c(NCCNCCO)ccc(NCCNCCO)c21,109.7,–
Cn1c2ccccc2c2cnn(CC(=O)O)c(=O)c21,–,–
C[C@H]1CN([C@@H](C)CO)C(=O)c2cc(NC(=O)Nc3ccc(C(F)(F)F)cc3)ccc2O[C@H]1CN(C)S(=O)(=O)c1cccs1,–,–
CN1CCN(S(=O)(=O)c2ccc(Br)cc2)CC1,–,–
C=C1C(=O)O[C@H]2C3=C(C)CCC[C@]3(C)C(=O)C[C@@H]12,53,–
O=C(NCC1CCCO1)c1ccc2c(c1)sc1nc(-c3ccccc3)cn12 (stereo not given),–,–
COC(=O)CN(Cc1ccccc1)S(=O)(=O)c1ccc(C)cc1,–,–
COc1ccc(S(=O)(=O)Nc2ccc3c(c2)C(=O)N([C@H](C)CO)C[C@H](C)[C@H](CN(C)C(=O)Nc2c(C)noc2C)O3)cc1,–,–
C=C1C(=O)O[C@@H]2C=C(C)[C@@H]3CC[C@@](C)(O)[C@@H]3C[C@H]12,–,–
Cc1cc(C)nc(NC(=NCc2ccc(Cl)cc2)NC(=O)C(C)N2C(=O)c3ccccc3C2=O)n1 (stereo not given),–,–
Cc1nnc(SCc2cccc(C(=O)c3ccccc3)c2)[nH]c1=O,–,–
Cc1ccc(S(=O)(=O)N[C@@H](Cc2ccccc2)C(=O)CCl)cc1,–,15.7
C[C@H]1O[C@@H](O[C@H]2[C@@H](O)C[C@H](O[C@H]3[C@@H](O)C[C@H](O[C@H]4CC[C@@]5(C)[C@H](CC[C@@H]6[C@@H]5C[C@@H](O)[C@]5(C)[C@@H](C7=CC(=O)OC7)CC[C@]65O)C4)O[C@@H]3C)O[C@@H]2C)C[C@H](O)[C@@H]1O,98.8,–
O=C(NCc1cccc(Cl)c1)c1ccc(COc2ccc(Cl)cc2)o1,–,–
C[C@H](CO)N1C[C@H](C)[C@H](CN(C)C(=O)Nc2ccc(C(F)(F)F)cc2)Oc2ccc(NS(=O)(=O)c3cccs3)cc2C1=O,–,11.7
CCCNC(=O)c1cc2c(s1)CS(=O)(=O)C2,–,–
O=S(=O)(c1ccc(-c2csc(Nc3ccc(Br)cc3)n2)cc1)N1CCCCC1,–,15
C[C@@H]1CN([C@H](C)CO)C(=O)c2cccc(NS(=O)(=O)c3ccc(Cl)cc3)c2O[C@@H]1CN(C)C,–,·
Cn1c2ccccc2c2c3c(c4c5ccccc5n(CCC#N)c4c21)CNC3=O,–,28
